# This is a sample that favours compounds with a hit; in the whole collection about 3.4% have one here.
# MITF primary: MITF inhibitors, primary screen, biochemical, AlphaScreen, human. AlphaScreen MITF homodimerization, bead proximity signal. actives 0.91% (n = 650,000). inhibition, % at 2.6 µM. AID 1259374, 2018; in the data active = inhibition above about 50%;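 note: 0% = vehicle wells with protein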
# GPR151 activ: activators of human GPR151, primary screen, cell-based, PathHunter beta-arrestin, luminescence | G-protein coupled receptor 151 (Homo sapiens), Q8TDV0 | PathHunter beta-arrestin GPR151 cells | activation, % at 11.2 µM | actives 1% (n = 650,000); in the data active = activation above about 4.9%;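 note: 0% = median of compound wells and 100% = cells with positive control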
# FBW7 activator: FBW7 E3 ligase activators, primary screen, biochemical, AlphaScreen, human; F-box/WD repeat-containing protein 7 (Homo sapiens), Q969H0; AlphaScreen FBW7–phospho-cyclin E peptide binding, activator screen; normalized activity (activation), % at 26.1 µM; actives 0.13% (n = 650,000); AID 1259310, 2017; in the data active = normalized activity above about 1.9%;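 note: purified mutant Fbw7 with reduced substrate affinity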
# Target sequence (Q969H0 whole entry, looked up): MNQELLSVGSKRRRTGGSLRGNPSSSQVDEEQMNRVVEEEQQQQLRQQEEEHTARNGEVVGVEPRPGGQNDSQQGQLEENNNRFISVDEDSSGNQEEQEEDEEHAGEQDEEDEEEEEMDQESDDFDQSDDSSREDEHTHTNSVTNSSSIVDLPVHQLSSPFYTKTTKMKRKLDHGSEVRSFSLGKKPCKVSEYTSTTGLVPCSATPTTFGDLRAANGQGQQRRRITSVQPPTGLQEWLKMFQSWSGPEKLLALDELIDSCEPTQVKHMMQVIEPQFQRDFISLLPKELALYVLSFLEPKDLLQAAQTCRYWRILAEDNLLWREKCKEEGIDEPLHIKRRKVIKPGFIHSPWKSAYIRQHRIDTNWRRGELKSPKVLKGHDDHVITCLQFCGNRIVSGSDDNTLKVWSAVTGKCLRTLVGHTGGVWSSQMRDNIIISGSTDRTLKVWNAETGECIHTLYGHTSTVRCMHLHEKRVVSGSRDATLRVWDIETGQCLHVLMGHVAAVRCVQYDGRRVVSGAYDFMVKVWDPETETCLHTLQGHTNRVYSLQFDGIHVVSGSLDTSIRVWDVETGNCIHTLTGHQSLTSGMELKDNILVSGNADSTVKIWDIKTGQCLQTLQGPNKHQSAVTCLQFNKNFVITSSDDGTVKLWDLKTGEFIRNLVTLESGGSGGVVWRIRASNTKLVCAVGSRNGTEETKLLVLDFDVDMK
# TEAD-YAP inh: TEAD-YAP interaction inhibition, primary screen, TEAD-YAP interaction inhibitor project, luminescence, HEK-TIYL cells; TEAD-Gal4/YAP UAS-luciferase luminescence; inhibition, % at 9.12 µM; actives 1.4% (n = 640,000); AID 1259422, 2018; in the data active = inhibition above about 32%;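 note: 0% = median of test compound wells and 100% = reference inhibitor wells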
# An asterisk follows results filed as active.
SMILES,MITF primary,GPR151 activ,FBW7 activator,TEAD-YAP inh
CCNc1nc(NC(C)(C)C)nc(SC(C(C)=O)C(C)=O)n1,3,2,0,42*
CCOCCCNC(=O)c1ccc2c(c1)N=C(C)c1cc(C)ccc1S2,3,0,0,68*
COc1cc(/C=N\Nc2ccc([N+](=O)[O-])cn2)c(Br)cc1O,-3,2,20*,8
Cc1ccc(C(=O)[C@H]2[C@H](c3ccccc3)C(C#N)(C#N)[C@@H]3c4ccccc4C=CN32)cc1,-7,1,0,-8
COCCN1CCCc2ccc(NS(=O)(=O)c3ccc(C)c(C)c3)cc21,-6,-1,0,7
COc1ccc(N2C(SC)=NC(=Nc3ccc(C)cc3)C23CCC(C(C)(C)C)CC3)cc1 (stereo not given),13,0,0,2
Cc1ccc(C)c(NC(=O)NCCCN2CCN(C3CCCCC3)CC2)c1,0,1,0,5
CCC(=O)Nc1cc(CNC(=O)c2csc(SC)n2)cc(C(=O)OC)c1,10,3,0,1
O=C(/C=C/c1cccs1)NC(=S)NNC(=O)c1ccccc1O,40,4,-1,81*
C=CCc1ccc(OC)c(OCc2ccccc2)c1,22,-1,0,3
Cc1cccc(C(=O)Nc2c(C(=O)N3CCN(C)CC3)cnn2-c2ccccc2)c1,14,-1,2.3*,11
CS(=O)(=O)Nc1cccc(-c2ccnc(Nc3ccc(-c4ncn[nH]4)cc3)n2)c1,9,-1,0,72*
Nc1ccc2oc(-c3cccc4c(Br)cccc34)nc2c1,4,4,0,65*
COc1cccc(-c2nnc3ccc(OCCNC(=O)c4ccccc4C)nn23)c1,13,-1,0,15
COc1ccccc1CC(=O)NCCc1ccc(F)cc1,12,2,1,-9
Cc1ccc(S(=O)(=O)N(C)C)cc1NC(=S)N(CCO)Cc1ccccc1,-9,0,0,3
COc1cccc(C2=NN3C(C2)c2cccc(OC)c2OC3c2ccc(SC)cc2)c1 (stereo not given),-5,-1,0,47*
Cc1cnc(Nc2ccncc2)nc1Nc1ccc(N2CCOCC2)cc1,-4,-1,0,40*
Cc1nc2cc(NC(=O)N3c4ccccc4CC3C)ccc2n1C (stereo not given),-5,-2,0,37*
Cc1cc(=O)n(C)c(=O)n1CCCCBr,-3,1,0,2
O=C1C(=O)c2cc([N+](=O)[O-])ccc2-c2ccc([N+](=O)[O-])cc21,15,1,-1,53*
CCCCCCOc1ccc(OCCOc2ccc(/C=C3/C(=N)N4N=C(C(F)(F)F)SC4=NC3=O)cc2OCC)cc1,-10,0,0,9
Cc1ccc(N(CC(=O)NC2CC3CCC2C3)S(C)(=O)=O)cc1Cl (stereo not given),11,2,0,5
CC(C)(C)C(=O)NCc1nc(-c2ccc(Cl)cc2)no1,21,0,0,-7
O=C(NCc1ccccc1)C(c1ccccc1)N(Cc1cccs1)C(=O)c1cnccn1 (stereo not given),3,-1,0,34*
SMILES,MITF primary,GPR151 activ,FBW7 activator,TEAD-YAP inh
Cc1cc(F)ccc1NC(=O)CN1Cc2ccccc2C1=O,0,1,0,-3
CCN(CC)C(=O)C1CCCN(c2nc(NCCCN3CCCC3=O)c3ncn(-c4ccsc4)c3n2)C1 (stereo not given),8,1,0,35*
Cc1cc(C)c(C)c(S(=O)(=O)Nc2ccc(C(=O)NCc3ccccn3)cc2)c1C,11,1,1,-5
O=C1CSc2cc(S(=O)(=O)CCC(=O)NC3CCCCCCC3)ccc2N1,11,-2,0,0
CCOC(=O)c1oc2c(O)c(O)ccc2c(=O)c1-c1nncn1-c1ccccc1,82*,0,-1,1
COCCCNC(=O)/C(C#N)=C/c1cc(C)n(-c2ccc(C)cc2)c1C,10,0,0,5
CS(=O)(=O)Nc1cccc(-c2ccnc(Nc3ccc(CC(N)=O)cc3)n2)c1,9,0,0,37*
COC(=O)c1cc(NC(=O)c2cc3cccc(OC)c3oc2=O)cc(C(=O)OC)c1,-2,1,0,-1
COC(=O)c1ccc(/C=N/NC(=O)c2ccoc2C)cc1,-7,-9,0,35*
CCOC(=O)c1ccc(NC(=O)/C(=C/c2cccc(Br)c2)NC(=O)c2ccco2)cc1,-5,-1,0,13
O=C(O)CCN(Cc1ccc(Cl)cc1)S(=O)(=O)c1ccc(Br)cc1,14,1,2.1*,-2
CCc1cnc2c(c1N1CCCC1)c(=O)n(C)c(=O)n2C,2,0,0,4
Oc1ccccc1CNC1CCN(Cc2ccccc2)CC1,2,2,0,18
O=C1NC2(CCN(Cc3ccc(Cl)cc3)CC2)C(=O)N1Cc1ccc(F)cc1,10,-1,1,11
